{
  "source": "PubChem BioAssay (Tox21)",
  "note": "Records with an inconclusive call do not appear. Values without a mark were called inactive. The source made the active and inactive calls. Calls come from the whole dose curve. % is set by controls: 0 for no effect and ±100 for the full control effect; potency is the fitted concentration of half-maximal effect.",
  "data": [
    {"target": "Beta-2 adrenergic receptor (Homo sapiens) (UniProt P07550)", "sequence (P07550 whole entry, looked up)": "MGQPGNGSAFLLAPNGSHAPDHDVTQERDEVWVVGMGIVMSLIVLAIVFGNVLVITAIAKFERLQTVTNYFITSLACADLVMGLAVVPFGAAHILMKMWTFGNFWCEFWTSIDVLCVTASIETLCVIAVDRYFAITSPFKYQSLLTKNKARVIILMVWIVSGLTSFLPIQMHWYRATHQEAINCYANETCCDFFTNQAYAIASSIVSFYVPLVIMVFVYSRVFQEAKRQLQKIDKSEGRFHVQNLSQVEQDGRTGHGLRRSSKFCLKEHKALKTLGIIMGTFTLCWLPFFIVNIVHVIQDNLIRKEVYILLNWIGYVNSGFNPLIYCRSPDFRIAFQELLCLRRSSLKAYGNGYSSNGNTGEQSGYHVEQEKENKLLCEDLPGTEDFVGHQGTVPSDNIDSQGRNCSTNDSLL", "assay": "Adrenergic beta2 receptor (ADRB2) small molecule antagonists, cell-based qHTS assay (AID 1963592); note: nearly all actives have a fitted effect of over 50% in size", "settings": "CHO-ADRB2 cells, isoproterenol-stimulated cAMP HTRF ratio, 0.5 h; series mostly up to 92.4 µM; activity change, negative = inhibition: at the top concentration", "excerpt": "U.S. Tox21 Program National Center for Advancing Translational Sciences [NCATS] Division of Preclinical Innovation [DPI] U.S. Environmental Protection Agency [EPA] National Institutes of Environmental Health Sciences [NIEHS] National Toxicology Program [NTP] U.S. Food and Drug Administration [FDA] Tox21 Assay Overview: Beta adrenergic receptors (Beta-ARs) belong to the G-protein coupled receptor (GPCR) superfamily, includes three subtypes - beta1, beta2, and beta3. Beta1-AR is the predominant receptor subtype expressed in the heart, and beta2-AR is expressed in the kidney, lung, blood vessel and in the heart, and beta3 is found in the adipocytes. Beta1 and 2 ARs couple to Gs protein and elevate cyclic adenosine mono phosphate (cAMP), which activates protein kinase A and leads to the downstream signaling responsible for the physiological actions. Beta-AR agonists or antagonists are the most prescribed therapeutic agents for heart failure and asthma, and these were one of the first target receptors for the rational drug design. Tox21 10K compound library was screened using the cAMP-Gs dynamic assay (Cisbio Bioassays, Shelton, CT) to identify agonists/antagonists of the Gs-coupled human adrenergic, beta2 receptor (ADRB2) in the CHO-ADRB2 cell line (Codex BioSolutions, Inc. Gaithersburg, MD), which stably over-expresses ADRB2. The principle of cAMP-Gs dynamic assay is based on HTRF technology, which facilitates the fluorescence resonance energy transfer (FRET) between donor Europium cryptate and acceptor d2-labeled cAMP. The cAMP generated within cells competes with the red acceptor, d2-labled cAMP, for binding to the monoclonal anti-cAMP-cryptate (Europium donor). An increase in intracellular cAMP leads to the disruption of FRET signal, and the signal is inversely proportional to the cAMP concentration. Propranolol HCl (Sigma-Aldrich, St. Louis, MO) was used as a positive control in the screening.\nTox21 Assay Protocol Summary: CHO-ADRB2 cells were dispensed at 1,000/well in 4uL assay medium into white/solid 1536-well plates (Greiner Bio-One North America Inc., Monroe, NC) using a Multidrop Combi dispenser (ThermoFisher Scientific, Waltham, MA). The assay plates were incubated at 37C and 5% CO2 for an overnight (18-20hr). Then positive control and test compounds dissolved in DMSO were transferred to the assay plates at 23nL using a Pintool station (Wako, San Diego, CA). Following the compound and positive control transfer, 1uL agonist-stimulation mix containing 1nM Isoproterenol HCl, 100uM IBMX and 25uM Ro-20-1724 was added to each well of the assay plates using BioRAPTR Flying Reagent Dispenser (FRD, Beckman Coulter, Brea, CA). The assay plates were incubated at room temperature for 0.5hr. Then 2.5ul each d2-labled cAMP and anti-cAMP-cryptate solutions were added separately to each well of the assay plates using an FRD and the assay plates were incubated at room temperature for 1hr. The fluorescence signal was measured at two different wavelengths (665nm and 615nm) using an Envision plate reader (Perkin Elmer, Shelton, CT). Data were expressed as the ratio of 665 nm/615 nm.", "values": [
      {"smiles": "CCCCCCCCCCCC(C)=O", "activity change, negative = inhibition": "2.21%"},
      {"smiles": "CCCCC(CC)CN1C(=O)C2C3C=CC(C3)C2C1=O", "note": "(stereo not given)", "activity change, negative = inhibition": "-6.37%"},
      {"smiles": "Cc1ccnc2ccccc12", "activity change, negative = inhibition": "1.54%"},
      {"smiles": "N=C1N=C(N)c2ccccc21", "activity change, negative = inhibition": "0.401%"},
      {"smiles": "C/C(=N\\[Si](C)(C)C)O[Si](C)(C)C", "activity change, negative = inhibition": "-10.7%"},
      {"smiles": "CCNC(=O)N1CCN(CCCC(c2ccc(F)cc2)c2ccc(F)cc2)CC1", "activity change, negative = inhibition": "-8.69% [at 42.5 µM]"},
      {"smiles": "CN(C)C(=O)CNC(=O)Cc1ccccc1", "activity change, negative = inhibition": "1.61% [at 42.5 µM]"},
      {"smiles": "O=C(O)Cc1ccccc1Oc1ccc(Cl)cc1Cl", "activity change, negative = inhibition": "-9.42% [at 42.5 µM]"},
      {"smiles": "COC(C)(OC)OC", "activity change, negative = inhibition": "5.93%"},
      {"smiles": "COc1cccc(O)c1O", "activity change, negative = inhibition": "0.783%"},
      {"smiles": "C1CC(COCC2CO2)CCC1COCC1CO1", "note": "(stereo not given)", "activity change, negative = inhibition": "-1.77%"},
      {"smiles": "CN(C)C(=O)Nc1ccc(Oc2ccc(Cl)cc2)cc1", "activity change, negative = inhibition": "-7.71%"},
      {"smiles": "Cc1c(C)c2c(c(C)c1O)CC[C@@](C)(CCC[C@H](C)CCC[C@H](C)CCCC(C)C)O2", "activity change, negative = inhibition": "0.654%"},
      {"smiles": "C[C@@H](CN1CC(=O)NC(=O)C1)N1CC(=O)NC(=O)C1", "activity change, negative = inhibition": "1.05% [at 42.5 µM]"},
      {"smiles": "CN(Cc1cc(Br)cc(Br)c1N)C1CCCCC1", "activity change, negative = inhibition": "3.33% [at 42.5 µM]"},
      {"smiles": "C=C[C@@H](C)CCC=C(C)C", "activity change, negative = inhibition": "10.7%"},
      {"smiles": "C=CCCCCCCCCC=O", "activity change, negative = inhibition": "1.27%"},
      {"smiles": "CCN(O)CC", "activity change, negative = inhibition": "-9.11%"},
      {"smiles": "CC(C)NCCCC1(C(N)=O)c2ccccc2-c2ccccc21", "activity change, negative = inhibition": "-1.41% [at 42.5 µM]"},
      {"smiles": "C[N+]1(C)[C@@H]2CC(OC(=O)[C@H](CO)c3ccccc3)C[C@H]1[C@@H]1O[C@@H]12", "note": "(stereo not given in full)", "activity change, negative = inhibition": "0.191% [at 42.5 µM]"},
      {"smiles": "CCCCCCC(=O)OCC", "activity change, negative = inhibition": "-6.44%"},
      {"smiles": "CCOC(=O)Nc1ccc(NCc2ccc(F)cc2)nc1N", "activity change, negative = inhibition": "2.82% [at 42.5 µM]"},
      {"smiles": "CCCCCCCCCCCCN(CCO)CCO", "activity change, negative = inhibition": "-9.26%"},
      {"smiles": "COc1cc(O)cc(O)c1", "activity change, negative = inhibition": "-2.25% [at 42.5 µM]"},
      {"smiles": "CCN(CC)CCNc1ccc(CNC=O)c2sc3ccc(OC)cc3c(=O)c12", "activity change, negative = inhibition": "-8.03%"},
      {"smiles": "O=C1OC(=O)c2cc([N+](=O)[O-])ccc21", "activity change, negative = inhibition": "-2.79%"},
      {"smiles": "COc1ccc2nc(SCc3ncc(C)c(OC)c3C)[nH]c2c1", "activity change, negative = inhibition": "1.94% [at 42.5 µM]"},
      {"smiles": "O=C(Nc1ccccc1)c1ccccc1O", "activity change, negative = inhibition": "-12.2%"},
      {"smiles": "O=C(c1ccccc1)c1ccc(Cl)cc1", "activity change, negative = inhibition": "-16.4%"},
      {"smiles": "C[C@]12CCC(=O)C=C1CC[C@@H]1[C@@H]2[C@@H](O)C[C@@]2(C)[C@H]1CC[C@]2(O)C(=O)COC(=O)CCC(=O)O", "activity change, negative = inhibition": "-8.09% [at 42.5 µM]"},
      {"smiles": "CC1=CCC2C(C1)C2(C)C", "note": "(stereo not given)", "Potency": "27.3 µM (active)"},
      {"smiles": "Oc1ccc(-c2ccc(O)cc2)cc1", "activity change, negative = inhibition": "0.095%"},
      {"smiles": "Nc1cccc(S(=O)(=O)O)c1", "activity change, negative = inhibition": "-2.52%"},
      {"smiles": "C=CC(=O)OCC(Br)CBr", "note": "(stereo not given)", "activity change, negative = inhibition": "-12.4%"},
      {"smiles": "CCCCOCCOC(=O)c1cccnc1", "activity change, negative = inhibition": "12% [at 42.5 µM]"},
      {"smiles": "Cc1cc(NC(=O)C2=C(O)c3ccccc3S(=O)(=O)N2C)no1", "activity change, negative = inhibition": "-4.98% [at 42.5 µM]"},
      {"smiles": "CCC1C(=O)OCC1Cc1cncn1C", "note": "(stereo not given)", "activity change, negative = inhibition": "11.1% [at 42.5 µM]"},
      {"smiles": "C1=C\\CC/C=C\\CC/1", "activity change, negative = inhibition": "4%"},
      {"smiles": "Cn1c(=O)[nH]c2ncn(C)c2c1=O", "activity change, negative = inhibition": "-11.6%"},
      {"smiles": "CC(C)=NNC(N)=S", "activity change, negative = inhibition": "-5.44%"}
    ]}
  ]
}
